Out of some 320,000 compounds screened, about 740 (0.23%) were called active. Roughly 2% stayed inconclusive and do not appear here. The entries come from a sample that favours actives as a whole. A number with no mark means an inactive call. Calls come from the whole dose curve; as a rule, active = well fitted activation curve with a large enough effect; inconclusive = small, poorly fitted or top-dose-only effect; inactive = no such curve, though single readings can be large or run the other way.
Potency is the fitted concentration of half-maximal effect.

The assay in a line: qHTS Assay for Small Molecule Inhibitors of Mitochondrial Division or Activators of Mitochondrial Fusion. For growth rescue (activation): % of control where 0% means no effect. Note: nearly all actives have a fitted effect of over 45% in size. As to conditions: S. cerevisiae fusion-defective mutant growth rescue, CellTiterGlo 48 h; series mostly up to 46.1 µM; growth rescue (activation): at the top concentration. The source says: NIH Chemical Genomics Center [NCGC] NIH Molecular Libraries Probe Production centers Network [MLPCN] MLPCN Grant: MH081279-01 Assay Submitter (PI): Jodi M. Nunnari NCGC Assay Overview: The budding yeast S. cerevisiae is a powerful system to study mitochondrial fusion. Unlike other organisms, yeast cells without functional mitochondrial DNA (mtDNA) can be propagated and studied as long as they maintain a mitochondrial compartment and are provided with a fermentable carbon source. When mitochondrial fusion is blocked in yeast, mitochondrial tubules rapidly fragment and division continues unopposed. Under conditions where fusion is compromised in mammalian cells, nearly identical changes in mitochondrial structure have been observed. Thus, these findings indicate that steady state mitochondrial structure in cells is a characteristic and specific indicator of fusion activity. Mounting evidence has pointed to a connection between mitochondrial dynamics and apoptosis in mammalian cells. These studies indicate that in mammalian cells mitochondrial dynamics are more integrated into cellular processes than in yeast cells and have evolved not only to distribute the organelle but also to aid in the regulation of cellular homeostasis. Mitochondrial fusion proteins attenuate apoptosis by inhibiting the release of cytochrome c from mitochondria, in part by controlling cristae structures. Thus, small molecules that inhibit mitochondrial […] may promote apoptosis and potentially act as novel chemotherapeutics and stimulation of apoptosis has become an attractive target of anti-cancer therapies. To identify inhibitors of mitochondrial division, we exploit the growth phenotypes of mitochondrial fusion-defective mutants. The temperature sensitive fusion alleles, such as fzo1-1 and mgm1-5, cause mitochondrial membranes to fragment in cells under non-permissive conditions and cells lose mtDNA, and are unable to grow in the presence of non-fermentable carbon source glycerol. Inhibiting mitochondrial division rescues growth. We have developed and optimized a luminescence cell viability assay in 1536 well format for the identification of inhibitors in the yeast mitochondrial fusion-defective assay.
The yeast glycerol stocks where kindly supplied by the laboratory of Dr. Jodi Nunnari, University of California, Davis. All yeast glycerol stock solutions were stored in single use aliquots at -80C. The CellTiterGlo luminescence reagent, containing luciferase and luciferin, were purchased from Promega, and the reagents were stored according to manufacturer's instructions. The Buffer components for the YPEG yeast growth medium were purchased from Sigma-Aldrich (St. Louis, MO). YPEG growth medium: 1% (w/v) yeast extract, 2% (w/v) Bacto-peptone, 3% Ethanol, 3% glycerol, 0.4mM Tryptophan, 0.36mM Adenine. qHTS Assay Protocol: 1.#Dispense 2.5 ul yeast growth medium per 1536 well plate. 2.#Transfer 23 nl per well of compound to plate. 3.#Dispense 2.5 ul yeast solution at appropriate seeding density per well. 4.#Incubate for 48 hours at 37C. 5.#Dispense 5 ul of CellTiterGlow solution per well. 6.#Incubate at ambient for 10 minutes. 7.#Read using bio-luminescence protocol on Viewlux.
Take `O=C(CN1C(=O)/C(=C\c2ccccc2F)SC1=S)Nc1nc2ccccc2s1`: the Potency is 12.6 µM (active).
As for `O=c1c(Cl)c(NCc2ccc(F)cc2Cl)cnn1C12CC3CC(CC(C3)C1)C2`, the “growth rescue (activation)” value was 3.54%.
For `CCCCCc1ccc(-c2ccc(OCC)cc2)nc1`, the “growth rescue (activation)” value is -3.67%.
In the case of `COc1cc(C2CC(=O)c3cnc(NC(C)=O)nc3C2)cc(OC)c1OC` (stereo unspecified), the “growth rescue (activation)” value is 0.0051%.
On the same count and under the same terms, next, `CN(C)S(=O)(=O)c1ccc(C(=O)NCC2(N3CCOCC3)CCCCC2)cc1`: -7.31%.
Still for that read-out and setting: the value for `CC1CCN(c2ccc(-c3ccc(NC(=O)c4ccco4)cc3)nn2)CC1` was 13.5%; that for `CCN(CC)c1ccc(NC(=O)CN2CCN(CC(=O)Nc3ccc(Cl)cc3)CC2)cc1` was 1.98%; that for `NC(N)=Nc1nc2ccc(Br)cc2c(=O)[nH]1` was 3.53%.
On the same count and under the same terms, the value for `CC(CN1CCOCC1)OC(=O)c1ccc(C(C)(C)C)cc1` (stereo unspecified) was 6.51%; that for `COCCNC(=S)N/N=C/c1c(C)[nH]c2ccccc12` was -4.82%; that for `Cc1c(C(=O)N2CCCc3ccccc32)oc2ccccc12` was 13.2%.
For `CC1CN/C(=C\C(=O)c2ccc(Br)cc2)C(=O)N1` (stereo unspecified), the Potency was 12.6 µM (active).
Turning to `COC(=O)C(C)N=Cc1ccccc1` (stereo unspecified), the “growth rescue (activation)” value is 1.48%.
For the compound `CCCCCc1ccc(-c2cn(Cc3ccc4ccccc4c3)nn2)cc1`, the “growth rescue (activation)” value was 1.57%.
Same read-out and setting: the value for `Cc1cccc(NC(c2cccc(F)c2)c2ccc3ccc(C)nc3c2O)n1` (stereo unspecified) was 2.76%; that for `CCCC1=Nc2cc(C(=O)NCCN3CCCC3)ccc2Sc2ccccc21` was -5.25%.
As for `Cc1ccc2nnn(Cc3cccc(C(C)(C)C)c3O)c2c1`, the Potency is 12.6 µM (active).
For the compound `COc1ccc(-c2c(-c3cc(OC)cc(OC)c3)n(C)c3ccc(-c4ccn[nH]4)cc23)cc1`, the Potency was 10 µM (active).
In the case of `O=C(NCc1cccnc1)Nc1cccc(NC(=O)NCc2cccnc2)c1F`, the “growth rescue (activation)” value was -4.47%.
The same measure, in the same setting: next, `CCN1C(=O)[C@@H]2[C@@H](c3ccc(-c4cccc(Cl)c4)cc3)N3CCC[C@@]3(C(=O)OC)[C@@H]2C1=O`: 21.1%.
The same measure, in the same setting: next, `CCOC(=O)c1c(CNCc2ccccc2F)c2sc(C)cc2n1C`: -0.808%.
In the case of `Cc1c(S(=O)(=O)N2CC(C)CC(C)C2)c(=O)n(C)c(=O)n1C` (stereo unspecified), the “growth rescue (activation)” value was 2.71%.
Same read-out and setting: next, `O=C(NCCCCCCCCCNC(=O)C(F)(F)F)C(F)(F)F`: 3.56%.
Take `CC(C)OC(=O)c1c(NC(=O)c2ccco2)sc2c1CCCC2`: the “growth rescue (activation)” value is 0.828%.
Turning to `CCCCNC(=O)C1CCC(CNS(=O)(=O)c2ccc(NC(C)=O)cc2)CC1` (stereo unspecified), the “growth rescue (activation)” value is -18.1%.
The same measure, in the same setting: next, `COC(=O)c1cc(S(=O)(=O)NCC2CCN(Cc3ccc(Cl)cc3)CC2)cn1C`: 4.02%.
The same measure, in the same setting: the value for `Cc1ccsc1/C=C1\SC(N2CCOCC2)=NC1=O` was 1.79%; that for `COC(=O)c1c(C(=O)OC)c2n(c1C)CCS2` was -0.353%; that for `O=C(Nc1ncc2c(n1)CC(c1ccco1)CC2=O)c1ccc(Cl)cc1` (stereo unspecified) was 6.99%.
Still for that read-out and setting: the value for `Cc1csc(OCC(=O)Nc2ccc(C)c(C)c2)n1` was 5.43%.
As for `CCC(=O)c1ccc(OCC(=O)Nc2ccc(N3CCCCC3)cc2)cc1`, the “growth rescue (activation)” value was 0.121%.
In the case of `O=C(C1CCCN(S(=O)(=O)c2ccccc2)C1)N1CCN(c2ccc(F)cc2)CC1` (stereo unspecified), the Potency is 3.98 µM (active).
Turning to `CCOC(=O)C1=C(N)N(c2ccc(C)cc2)C2=C(C(=O)CCC2)C1c1cccs1` (stereo unspecified), the Potency is 20 µM (active).
In the case of `CC(C)(C)Cc1nnc(NC(=O)c2cc(-c3ccccc3)nc3ccccc23)s1`, the “growth rescue (activation)” value was 4.92%.
Still for that read-out and setting: next, `Cc1ccc(NC(=O)CSc2sc3c(O)cc(=O)[nH]c3c2C#N)cc1C`: -6.97%; `CCCCN(C(=O)C(CCSC)N1C(=O)c2ccccc2C1=O)c1c(N)n(CCC)c(=O)[nH]c1=O` (stereo unspecified): 0.275%.
For the compound `Cc1cc(F)ccc1S(=O)(=O)Nc1ncnc2scc(-c3ccc(F)cc3)c12`, the “growth rescue (activation)” value was -7.34%.
Consider `Cc1nc2sc(C(=O)c3ccccc3)c(N)c2c2c1CCCC2`, for which the Potency is 14.1 µM (active).
In the case of `CN(c1ccccc1)S(=O)(=O)c1cc(C(=O)Nc2nc3ccccc3[nH]2)ccc1Cl`, the Potency is 12.6 µM (active).
Consider `Cc1csc(=NC(=O)c2ccccc2)n1CCO`, for which the “growth rescue (activation)” value was -5.75%.
`C=CC1(C)CC(=O)C2(O)C(C)(O1)C(OC(C)=O)C(O)C1C(C)(C)CCC(O)C12C` (stereo unspecified): the “growth rescue (activation)” value is -7.55%.
The same measure, in the same setting: next, `COc1ccc(CNC(=O)CNC(=O)c2sc3ccccc3c2Cl)cc1OC`: -3.78%.
Still for that read-out and setting: the value for `O=C1Nc2ccccc2/C1=C/c1ccnc2ccccc12` was 6.69%; that for `CCOC(=O)[C@@H]1[C@H]2COc3ccc(Br)cc3[C@H]2N2C(=O)N(c3ccc(Cl)cc3)C(=O)[C@@]12C` was 9.23%.
On the same count and under the same terms, next, `CCC1=Nc2cc(C(=O)NCCN3CCCC3)ccc2Sc2ccc(C)cc21`: -11.8%.
For the compound `CCOC(=O)c1cc2c(n(-c3ccc(C)cc3)c1=O)CCCC2=O`, the “growth rescue (activation)” value was 0.547%.
As for `C=CCn1nc(-c2ccccc2)c2c(C)onc2c1=O`, the “growth rescue (activation)” value was 1.38%.
On the same count and under the same terms, the value for `Cc1c(C(=O)N2CCCc3ccccc32)sc2nc(-c3ccccc3)cn12` was 8.21%; that for `O=C(CNc1cccc(S(=O)(=O)N2CCCCC2)c1)Nc1ccccc1F` was 1.75%.
`Cc1ccc(NC(=O)Cn2nnc3sc4c(c3c2=O)CCC(C)C4)cc1` (stereo unspecified): the “growth rescue (activation)” value is -0.959%.
The same measure, in the same setting: next, `O=C(c1ccc(S(=O)(=O)c2ccccc2)cc1)N1CCCCCC1`: 0.467%.

For the origin of these results see PubChem BioAssay AID485298 (National Center for Advancing Translational Sciences (NCATS), 2010).
